system: tubulin (bovine brain); experiment: tubulin polymerization end-point dOD, fold change relative to DMSO vehicle; higher = more polymerization (stabilization); details: 50 µM; 60 min; 37 °C
Protocol: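 In-vitro tubulin polymerization assay (Cytoskeleton HTS kit) with 4 mg/ml bovine brain tubulin in G-PEM buffer and compound at 50 uM (0.5% DMSO). Turbidity was read at 340 nm every minute for 1 h at 37 C. The end-point change in OD (dOD) was converted to % fold change relative to the DMSO vehicle (0%), and runs were scaled using DMSO and Taxol controls. The paper calls >20% an effect, 20-40% weak and >40% strong; positive values mean stabilization, negative values destabilization. Scale: negative = destabilization.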

SMILES	tubulin polymerization end-point dOD [%]
Nc1nc(SCC(=O)NC2CCCCC2)nc2sc3c(c12)CCCC3	-12
Cc1cnc(C(=O)Nc2ncc(Cc3cccc(C)c3Cl)s2)cn1	-85.7
O=c1c(Cl)c(N2CC=C(c3ccccc3)CC2)cnn1-c1nc2ccccc2[nH]1	-22.9
COc1ccc(Cl)cc1NC(=O)CSc1nnc(-c2ccncc2)n1-c1ccccc1	-50.9
COc1ccc2nc(/C=C/c3cccnc3)sc2c1	-29.9
CCc1ccccc1NC(=S)N(CCCO)Cc1cc2cc(C)cc(C)c2[nH]c1=O	-51.6
Cc1ccc(-c2csc3ncn(CC4CCCCO4)c(=O)c23)cc1 (stereo not given)	-190
COc1ccc2nc(SCC(=O)Nc3ccccc3Br)c(C#N)cc2c1	14.8
CCS(=O)(=O)N1CCc2cc(C3=NN=C(NCc4ccc5c(c4)OCO5)SC3)ccc21	227
CC1Cc2ccccc2N1C(=O)CSc1nnc(-c2cc3ccccc3cc2O)n1C (stereo not given)	-10.6
O=C(c1cncn1-c1ccccc1)N1CCN(c2cccc(Cl)c2)CC1	-50
Cc1cc2nc(-c3ccc(SCC#N)nc3)[nH]c2cc1C	51.8
COC(=O)Nc1nc2cc(Sc3ccccc3)ccc2[nH]1 [Fenbendazole]	-27.1
O=c1[nH]c(/C=C/c2ccccc2)nc2sc3c(c12)CCCCC3	16.8
O=C(Nc1ccc(N2CCCC2)cc1)C1COc2ccc(Cl)cc2C1 (stereo not given)	19.2
O=c1[nH]c(/C=C/c2ccccc2F)nc2ccccc12	21.3
Cc1ccc(Nc2nc(N)nc(CN3C(=O)NC(C)(c4ccccc4)C3=O)n2)cc1 (stereo not given)	48.1
COc1cc2c(cc1OC)C(c1cccs1)[NH+](CC(O)c1ccccc1)CC2 (stereo not given)	-40.4
CCOc1ccc(C2=[NH+]c3ccccc3C(c3cccnc3)=NN2)cc1	109
O=C(Nc1ccc(Cl)cc1)N(Cc1cc2cc3c(cc2[nH]c1=O)OCCO3)CC1CCCO1 (stereo not given)	-20.7

SMILES	tubulin polymerization end-point dOD [%]
CC(=O)Nc1ccc(Nc2nc(-c3c(C)nc4ccccn34)cs2)cc1	30.8
Cc1cccc2cc3c(N)c(C(=O)N4CCCc5ccccc54)sc3nc12	-46.4
CSc1ncc(C(=O)Nc2ccc(Oc3ccc4c(c3)OCO4)cc2)cn1	-8.44
CCOc1ccc(C(=O)N(Cc2cccs2)Cc2cc3cc(C)ccc3[nH]c2=O)cc1	27.2
Cc1ccc(/C=N/NC(=O)c2ccc3c(c2)OCO3)cc1	-38.5
Cc1ccc(C(=O)Nc2nc3ccc(Oc4ccccc4)cc3s2)cn1	15.6
COc1ccccc1-n1c(SCC(=O)Nc2nccs2)nnc1-c1cccnc1	5.05
Cc1csc(NC(=O)CSc2nnc(-c3cccnc3)n2-c2ccccc2C)n1	-45.1
CCOc1c(Cl)cc(C(=O)N2CCN(c3cccc(C)c3)CC2)cc1OC	-52.8
O=C(Nc1ncc(Cc2ccccc2Br)s1)c1cnccn1	6.47
CCC1c2ccsc2CC[NH+]1Cc1ccc(N2CCCC2=O)cc1 (stereo not given)	-43.7
O=C(Nc1ncc(Cc2ccccc2)s1)c1cc(Br)c[nH]1	2.89
C/C(=N\NC(=O)c1cccc(F)c1)c1ccc(Br)s1	9.02
Cc1ccc2cc(C#N)c(SCC(=O)c3ccccc3)nc2c1	-46.9
O=C(Nc1nc2ccccc2[nH]1)c1cccc2ccccc12	-76.4
COc1ccc(NC(=O)N(Cc2cc3ccc(C)c(C)c3[nH]c2=O)CC2CCCO2)cc1 (stereo not given)	33.3
COc1ccc(C)cc1NC(=O)CSc1nc2ccc(C(C)C)cc2cc1C#N	-41.3
Clc1ccc2sc(/C=C/c3cccnc3)nc2c1	47.1
CCOc1ccc2nc(SCC(=O)Nc3ccccc3CC)c(C#N)cc2c1	-22.2
COc1ccc(C2=NOC(=O)/C2=N/Nc2ccc(Cl)cc2)cc1	19

Source: the supplement of paper PMC4380459
